For 17 compounds, AC50 and outcome results are on record in PubChem BioAssay (EPA / NIEHS).

The source made the active and inactive calls. The calls were made as follows: active = hit-call score of the fitted dose curve at least 0.9, where 1 is the maximum; inactive = score below 0.9.

This assay can be described thus: CEETOX_H295R_CORTISOL: CeeTox H295R High-throughput Steroidogenesis Assay for Cortisol (AID 2283438).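 Also: cortisol secreted into medium quantified by LC-MS/MS.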 Particulars: actives raise or lower the signal. On the procedure: CEETOX_H295R is a cell-based, multiplexed-readout assay that uses H295R, a human adrenal gland cell line, with measurements taken at 48 hours after chemical dosing in a 96-well plate.CEETOX_H295R_CORTISOL is one of 23 assay component(s) measured or calculated from the CEETOX_H295R assay. It is designed to make measurements of hormone induction, a form of inducible reporter, as detected with absorbance signals by HPLC-MS-MS technology.Data from the assay component CEETOX_H295R_CORTISOL was analyzed into 1 assay endpoint. This assay endpoint, CEETOX_H295R_CORTISOL, was analyzed with bidirectional fitting relative to DMSO as the negative control and baseline of activity. Using a type of inducible reporter, gain or loss-of-signal activity using HPLC-MS-MS was used to understand synthesis of Cortisol in H295R cell line at 48hr of chemical exposure. To generalize the intended target to other relatable targets, this assay endpoint is annotated to the steroid hormone intended target family, where the subfamily is glucocorticoids.
Cell culture and media preparation procedures were conducted in accordance with OECD Test No. 456 guidelines, with minor modifications. H295R cells (ATCC CRL-2128) were expanded for 5 passages and frozen in batches in liquid nitrogen. Prior to the steroidogenesis assay, H295R cells were thawed and passed at least 4 times. The maximum passage was 10. Cells were maintained in a 1:1 mixture of DMEM/F12 supplemented with 5ml/L ITS+ Premix (BD Bioscience) and 12.5 ml/L Nu-Serum (BD Bioscience). After seeding cells into 96-well plates at 50-60% confluency, cells were allowed to adhere overnight. Prior to chemical testing, culture medium was replaced with 175 uL medium containing 10 uM forskolin to stimulate steroidogenesis for 48 hours. Following prestimulation, forskolin medium was replaced with medium containing test chemical solubilized in DMSO (ensuring a final concentration of 0.1% DMSO). Test chemicals were incubated for 48 hours, then the medium was removed and split into 2 vials containing approximately 75uL each, and stored at -80 C prior to hormone analysis. For steroid quantification, media samples were shipped to OpAns, LLC (Durham, NC) on dry ice, and samples were thawed to room temperature prior to liquid-liquid extraction. Steroid hormones were extracted from media samples using methyl tertbutyl ether (MTBE). An extra derivatization with dansyl chloride was included for estrogen (estrone and estradiol) detection only. Steroid hormones were separated by HPLC, eluted using a reverse phase C18 gradient with electrospray positive ionization, followed by quantification by tandem mass spectrometry (MS/MS). Data were acquired on a MassHunter Workstation Acquisition version B03.01 (Agilent Technologies, Inc.) and processed using MassHunter Quantitative Analysis for QQQ. Accuracy was determined for each hormone analyte from 3 standards to determine upper and lower limits of quantification (ULOQ and LLOQ, respectively) using a 7-point standard curve. Precision and accuracy of the extraction and quantification methods were calculated as the percent relative standard deviation (%RSD) of the spiked standards and percent spiked standard recovered, respectively. The goal was to achieve 100% accuracy (i.e., recover all spiked-in standard at quantification with minimal loss during run time) and good precision (i.e., have %RSD <15% to ensure reproducibility). Test medium was removed following chemical exposure, and cell viability was evaluated in the same wells by MTT. MTT procedures were as follows: after removal of test medium, 500 uL of 0.5 mg/ml of 3-[4,5-dimethylthiazol-2-y]2,5-diphenyltetrazoliumbromide solution was added to the cells. Following a 4-hour incubation at 37 C and 5% CO2 to allow formazan-crystal formation, the MTT solution was removed and blue formazan salt crystals were solubilized using 500uL anhydrous isopropanol with shaking for 20 minutes. […]
`CCC(=O)O[C@H]1CC[C@H]2[C@@H]3CCC4=CC(=O)CC[C@]4(C)[C@H]3CC[C@]12C`: the AC50 was 30.7 µM (active).

In the case of `c1cc2ccc3cccc4ccc(c1)c2c34`, the call was inactive.

Consider `CCSC(=O)N(CC)C1CCCCC1`, for which the result was inactive.

In the case of `C[C@]12CCC(=O)C=C1CC[C@@H]1[C@@H]2CC[C@@]2(C)[C@H]1CC[C@]2(C)O`, the AC50 is 7.76 µM (active).

Consider `Oc1ccc(Cl)cc1Cl`, for which the result was inactive.

On to `CCOCCOC(C)=O`, for which the compound was classed as inactive.

Turning to `O=C(NC(=O)c1c(F)cccc1F)Nc1cc(Cl)c(OC(F)(F)C(F)F)c(Cl)c1`, the result was inactive.

On to `Clc1ccc(C(c2ccccc2Cl)C(Cl)(Cl)Cl)cc1` (configuration not stated), for which the outcome was inactive.

For the compound `CC#Cc1cc(C)nc(Nc2ccccc2)n1`, the call was inactive.

With `Cc1cc(O)ccc1Cl`, the result was inactive.

Turning to `NS(=O)(=O)C(F)(F)C(F)(F)C(F)(F)C(F)(F)C(F)(F)C(F)(F)C(F)(F)C(F)(F)F`, the compound was classed as inactive.

On to `Cc1cccc(C)c1N`, for which the result was inactive.

For `Cc1ccc(O)c(C)c1`, the compound was called inactive.

`CC1=C2C[C@H]3[C@@H](CC=C4C[C@@H](O)CC[C@@]43C)[C@@H]2CC[C@]12O[C@@H]1C[C@H](C)CN[C@H]1[C@H]2C`: the call was inactive.

In the case of `Nc1ccc(-c2ccc(N)cc2)cc1`, the half-maximal activity concentration (AC50) is 65.8 µM (active).

In the case of `ClC1=C(Cl)[C@]2(Cl)[C@@H]3[C@H]4C[C@H]([C@@H]5O[C@H]45)[C@@H]3[C@@]1(Cl)C2(Cl)Cl`, the concentration at half-maximal activity (AC50) was 5.13 µM (active).

`C=CC(N)=O`: the call was inactive.
